Assay results from PubChem BioAssay.
For some of these results: Results with a measured potency or affinity are listed apart. Calls of active or inactive are those of the source.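 The calls were made as follows, unless noted: active = membrane potential signal rise above negative control mean plus 3 SD in both duplicates, also active in the earlier TRPC4 screen; inactive = the rest.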

Key:
[1] = test system: TRPC4 beta (transient receptor potential cation channel C4), mouse; assay: activators of mouse TRPC4 channel, confirmation, cell-based, Fluo4 calcium, HEK293 TRPC4beta/mu-opioid, duplicates, 10 µM (AID 2426;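 active = fluorescence ratio normalized to control raised more than 50% in primary screen plus both repeat runs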); settings: Fluo4 calcium fluorescence, at 10 µM; stronger effect = higher value
[2] = test system: transient receptor potential cation channel C4 beta (TRPC4), mouse; assay: activators of mouse TRPC4 channel, confirmation, cell-based, second round, Fluo4, HEK293 TRPC4beta/mu-opioid, 1 µM (AID 2461;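 active = primary screen active and over 50% activation in each of two duplicate runs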); settings: Fluo4 calcium fluorescence, at 1 µM; stronger effect = higher value
[3] = test system: TRPC4 (transient receptor potential cation channel C4 beta), mouse; assay: positive allosteric modulators of mouse TRPC4, confirmation, cell-based, second round, Fluo-4, HEK293 TRPC4beta/mu-opioid, 1 µM (AID 2554;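 active = primary screen hit whose fluorescence ratio, in both repeats, exceeds the weak agonist control mean by 3 SD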); settings: DAMGO EC20, Fluo-4 calcium flux, at 1 µM; stronger effect = higher value
[4] = test system: TRPC4 beta (transient receptor potential cation channel C4), mouse; assay: positive allosteric modulators of mouse TRPC4, confirmation, cell-based, Fluo-4, HEK293 TRPC4beta/mu-opioid (AID 2555;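 active = primary screen hit whose calcium fluorescence ratio, in both repeats, exceeds the weak agonist control mean by 3 SD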); settings: DAMGO EC20, Fluo-4 calcium flux, at 10 µM; stronger effect = higher value
[5] = biological target: Short transient receptor potential channel 4 (Mus musculus) (UniProt Q9QUQ5); assay: inhibitors of mouse TRPC4 channel, confirmation, cell-based, Fluo4, HEK293 TRPC4beta/mu-opioid (AID 2636;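 active = calcium signal cut by more than 3 SD below the full-agonist control yet still positive, in both repeats and the earlier primary screen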); settings: DAMGO, Fluo4 calcium flux, at 10 µM; stronger effect = higher value
Short transient receptor potential channel 4 (Mus musculus), sequence (Q9QUQ5 whole entry, looked up): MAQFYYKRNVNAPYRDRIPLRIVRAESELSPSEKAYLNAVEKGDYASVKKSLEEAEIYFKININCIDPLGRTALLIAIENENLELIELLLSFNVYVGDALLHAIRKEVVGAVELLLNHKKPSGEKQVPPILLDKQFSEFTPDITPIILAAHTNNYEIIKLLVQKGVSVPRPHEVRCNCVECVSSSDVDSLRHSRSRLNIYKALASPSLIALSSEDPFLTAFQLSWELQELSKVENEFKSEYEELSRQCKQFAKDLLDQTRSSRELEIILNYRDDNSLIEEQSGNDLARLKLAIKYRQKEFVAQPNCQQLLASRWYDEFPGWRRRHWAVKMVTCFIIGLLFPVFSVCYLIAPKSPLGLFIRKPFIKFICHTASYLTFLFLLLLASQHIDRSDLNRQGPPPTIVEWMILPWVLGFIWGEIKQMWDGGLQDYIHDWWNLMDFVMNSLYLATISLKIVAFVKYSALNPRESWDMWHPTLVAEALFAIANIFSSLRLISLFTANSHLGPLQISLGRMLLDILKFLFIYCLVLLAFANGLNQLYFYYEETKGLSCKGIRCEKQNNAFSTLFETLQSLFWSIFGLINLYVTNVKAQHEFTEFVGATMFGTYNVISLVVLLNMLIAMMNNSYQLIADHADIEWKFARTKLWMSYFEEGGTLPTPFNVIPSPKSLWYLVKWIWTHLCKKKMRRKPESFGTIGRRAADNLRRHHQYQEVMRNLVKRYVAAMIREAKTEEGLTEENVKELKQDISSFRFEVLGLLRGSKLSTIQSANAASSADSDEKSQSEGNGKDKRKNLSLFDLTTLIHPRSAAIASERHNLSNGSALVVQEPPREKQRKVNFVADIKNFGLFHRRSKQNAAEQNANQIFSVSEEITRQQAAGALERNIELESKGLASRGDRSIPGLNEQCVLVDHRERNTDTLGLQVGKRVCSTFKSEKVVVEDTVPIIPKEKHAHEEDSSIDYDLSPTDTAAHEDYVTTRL

[6] = biological target: Short transient receptor potential channel 4 (Mus musculus) (UniProt Q9QUQ5); assay: inhibitors of mouse TRPC4 channel, confirmation, cell-based, second round, Fluo4, HEK293 TRPC4beta/mu-opioid, 1 µM (AID 2637;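 active = calcium signal ratio cut to more than 3 SD under the fully stimulated control mean yet still positive, in both repeats and the primary screen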); settings: Fluo4 calcium flux, DAMGO, at 1 µM; stronger effect = higher value
[7] = biological target: Short transient receptor potential channel 4 (Mus musculus) (UniProt Q9QUQ5); assay: mouse TRPC4 channel activators, dose response, cell-based, HEK293 TRPC4/mu-opioid, Fluo-4 calcium (AID 434937;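 active = primary screen activator hit with a dose response curve and TRPC4 channel activation at any tested dose; inactive = no activation, no dose response, or not a primary hit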); settings: HEK293 TRPC4 cells, Fluo-4 calcium fluorescence ratio; series mostly up to 20 µM
[8] = biological target: Short transient receptor potential channel 4 (Mus musculus) (UniProt Q9QUQ5); assay: TRPC4 positive allosteric modulators, dose response, cell-based, HEK293 TRPC4/mu-opioid, Fluo-4 calcium, EC20 DAMGO (AID 434941;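 active = earlier screen potentiator hit that boosts the TRPC4 ion channel at some dose, with a dose response; inactive = no potentiation, no dose response, or not a prior hit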;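 also: calcium entry triggered by an EC20 dose of DAMGO at the co-expressed mu-opioid receptor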); settings: HEK293 TRPC4/mu-opioid cells, Fluo-4 calcium fluorescence; series mostly up to 20 µM
[9] = biological target: Short transient receptor potential channel 4 (Mus musculus) (UniProt Q9QUQ5); assay: mouse TRPC4 channel inhibitors, dose response, cell-based, HEK293 TRPC4/mu-opioid, Fluo-4 calcium (AID 434942;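 active = primary screen inhibitor hit that blocks the TRPC4 channel at some tested dose, yielding a dose curve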); settings: HEK293 TRPC4/mu-opioid cells, DAMGO-evoked Fluo-4 calcium ratio; series mostly up to 20 µM
[10] = biological target: Short transient receptor potential channel 6 (Mus musculus) (UniProt Q61143); assay: inhibition of mouse TRPC6 channel, confirmation, selectivity assay for TRPC4 inhibitor project, cell-based, HEK293, membrane potential dye, duplicate (AID 434948;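 active = active in primary screen and both duplicates, each dropping signal beyond three positive-control SD with fluorescence still positive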); settings: HEK293 TRPC6, membrane potential dye fluorescence, at 10 µM, stimulated with maximal-effect acetylcholine; stronger effect = higher value
Short transient receptor potential channel 6 (Mus musculus), sequence (Q61143 whole entry, looked up): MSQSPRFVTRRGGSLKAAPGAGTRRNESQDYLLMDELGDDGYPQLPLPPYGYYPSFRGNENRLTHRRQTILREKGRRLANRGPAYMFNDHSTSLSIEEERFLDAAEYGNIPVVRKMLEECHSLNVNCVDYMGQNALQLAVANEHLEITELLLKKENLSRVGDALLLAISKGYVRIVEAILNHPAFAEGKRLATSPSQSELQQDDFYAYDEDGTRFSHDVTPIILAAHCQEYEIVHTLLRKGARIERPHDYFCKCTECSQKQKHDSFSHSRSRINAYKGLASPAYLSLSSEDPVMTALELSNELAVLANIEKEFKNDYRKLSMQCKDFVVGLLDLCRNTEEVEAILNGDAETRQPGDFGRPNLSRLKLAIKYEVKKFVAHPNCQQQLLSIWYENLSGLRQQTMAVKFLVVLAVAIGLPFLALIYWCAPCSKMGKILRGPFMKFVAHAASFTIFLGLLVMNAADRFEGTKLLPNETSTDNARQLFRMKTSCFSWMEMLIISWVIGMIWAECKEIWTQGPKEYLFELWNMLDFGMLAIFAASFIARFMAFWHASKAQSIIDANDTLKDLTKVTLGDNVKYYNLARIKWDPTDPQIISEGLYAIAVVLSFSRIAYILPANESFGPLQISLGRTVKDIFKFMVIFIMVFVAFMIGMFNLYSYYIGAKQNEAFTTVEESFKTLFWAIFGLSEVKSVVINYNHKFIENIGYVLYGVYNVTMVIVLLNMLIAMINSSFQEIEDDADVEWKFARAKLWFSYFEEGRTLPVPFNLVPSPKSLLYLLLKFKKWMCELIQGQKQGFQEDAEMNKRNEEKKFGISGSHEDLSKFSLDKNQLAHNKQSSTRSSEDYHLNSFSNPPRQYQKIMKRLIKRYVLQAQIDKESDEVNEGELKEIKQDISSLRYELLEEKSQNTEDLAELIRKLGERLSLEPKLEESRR

[11] = biological target: Short transient receptor potential channel 6 (Mus musculus) (UniProt Q61143); assay: activation of mouse TRPC6 channel, confirmation, selectivity assay for TRPC4 activator project, cell-based, HEK293, membrane potential dye, duplicate (AID 434950); settings: HEK293 TRPC6, membrane potential fluorescence, at 10 µM; stronger effect = higher value
[12] = biological target: Short transient receptor potential channel 6 (Mus musculus) (UniProt Q61143); assay: TRPC6 potentiation by TRPC4 potentiator hits, confirmation, selectivity assay for TRPC4 potentiator project, HEK293 cells, membrane potential dye, duplicate (AID 434952;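 active = compound raising the membrane signal above positive-control mean plus 3 SD in both repeats, and a primary screen hit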); settings: HEK293 TRPC6, membrane potential dye fluorescence, at 10 µM, maximal acetylcholine added after compound; stronger effect = higher value
[13] = biological target: Short transient receptor potential channel 4 (Mus musculus) (UniProt Q9QUQ5); assay: calcium flux activators in TRPC4/5HT1a cells, counter-screen for TRPC4 activator project, cell-based, second counter screen, HEK293 TRPC4/5HT1a, Fluo-4 (AID 434977;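 active = calcium signal rise above buffer-control mean plus 5 SD in both duplicates, and also a hit in the primary screen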); settings: Fluo-4 calcium flux, at 10 µM; stronger effect = higher value
[14] = calcium flux inhibitors in TRPC4/5HT1a cells, confirmation, counter-screen for TRPC4 inhibitor project, cell-based, second counter screen, HEK293 TRPC4/5HT1a, Fluo-4 (AID 434978;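 active = primary screen active whose calcium signal fell more than 3 SD beyond the full-serotonin control mean in both duplicate plates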;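 as to outcome: serotonin given first at submaximal then at maximal dose after compound preincubation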); settings: Fluo-4 calcium flux, at 10 µM, serotonin added to trigger calcium flux; stronger effect = higher value
[15] = test system: TRPC4 (mouse), co-expressed with 5HT1a in HEK293; assay: calcium flux potentiators in TRPC4/5HT1a cells, confirmation, counter-screen for TRPC4 potentiator project, cell-based, second counter screen, HEK293 TRPC4/5HT1a, Fluo-4 (AID 434979;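 active = signal rise over 3 SD above mean of control wells given weak agonist, in both repeats and first screen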); settings: Fluo-4 calcium flux, at 10 µM, serotonin added at its EC20 dose; stronger effect = higher value
[16] = calcium flux activation in mu-opioid HEK293 cells, confirmation, counter-screen for TRPC4 activator project, cell-based, HEK293 mu-opioid receptor line (AID 449723;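 active = hit in primary screen, with calcium signal over 5 SD above buffer well mean in both duplicates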;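 also: counter screen cells carry the mu-opioid receptor alone and lack TRPC4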); settings: Fluo-4 calcium fluorescence, at 10 µM; stronger effect = higher value
[17] = calcium flux enhancement in mu-opioid HEK293 cells, confirmation, counter-screen for TRPC4 allosteric potentiator project, cell-based, HEK293 mu-opioid receptor line (AID 449724;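 active = calcium signal rise more than 3 SD above the low-dose agonist control mean, in both duplicate plates and the primary screen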); settings: Fluo-4 calcium flux, at 10 µM, compound added before EC20 DAMGO stimulus; stronger effect = higher value

Cc1cc(Oc2ccc(C(C)(C)C)cc2)nc(N2CCOCC2)n1
inactive: outcome [1] | outcome [2] | outcome [3] | outcome [5] | outcome [6] | outcome [7] | outcome [8] | outcome [9] | outcome [10] | outcome [11] | outcome [12] | outcome [13] | outcome [14] | outcome [16] | outcome [17]
active: potentiation [4] 7% | potentiation [15] 21.6%

NC(=O)NCCN1CCN(c2ncc(C(F)(F)F)cc2Cl)CC1
active: potentiation [3] 8% | potentiation [4] 11% | potentiation [15] 22%
inactive: outcome [1] | outcome [2] | outcome [5] | outcome [6] | outcome [7] | outcome [8] | outcome [9] | outcome [10] | outcome [11] | outcome [12] | outcome [13] | outcome [14] | outcome [16] | outcome [17]

COCCSc1ccccc1C(=O)N1CCC(Cc2ccccc2)CC1
inactive: outcome [1] | outcome [2] | outcome [3] | outcome [4] | outcome [5] | outcome [6] | outcome [7] | outcome [8] | outcome [9] | outcome [10] | outcome [11] | outcome [12] | outcome [13] | outcome [14] | outcome [15] | outcome [16] | outcome [17]

CCN1CCN(c2c(Cl)cccc2NC(=O)c2cc3ccccc3o2)CC1
active: potentiation [15] 7.29%
inactive: outcome [1] | outcome [2] | outcome [3] | outcome [4] | outcome [5] | outcome [6] | outcome [7] | outcome [8] | outcome [9] | outcome [10] | outcome [11] | outcome [12] | outcome [13] | outcome [14] | outcome [16] | outcome [17]

COc1ccc(CCNC(=O)Cn2cnc3c(cnn3C(C)(C)C)c2=O)cc1OC
active: potentiation [15] 7.92%
inactive: outcome [1] | outcome [2] | outcome [3] | outcome [4] | outcome [5] | outcome [6] | outcome [7] | outcome [8] | outcome [9] | outcome [10] | outcome [11] | outcome [12] | outcome [13] | outcome [14] | outcome [16] | outcome [17]

CC(C)(C)c1ccccc1OCCCCCn1ccnc1
inactive: outcome [1] | outcome [2] | outcome [3] | outcome [4] | outcome [5] | outcome [6] | outcome [7] | outcome [8] | outcome [9] | outcome [10] | outcome [11] | outcome [12] | outcome [13] | outcome [14] | outcome [15] | outcome [16] | outcome [17]

C=CCn1c(SCCN2CCOCC2)nc2c1c(=O)[nH]c(=O)n2C
active: potentiation [15] 35.7%
inactive: outcome [1] | outcome [2] | outcome [3] | outcome [4] | outcome [5] | outcome [6] | outcome [7] | outcome [8] | outcome [9] | outcome [10] | outcome [11] | outcome [12] | outcome [13] | outcome [14] | outcome [16] | outcome [17]

CCCCCOc1ccc2oc(=O)c3c(c2c1)CCCN3C(=O)CN1CCCC(C(=O)OCC)C1 (stereo not drawn)
active: potentiation [15] 7.34%
inactive: outcome [1] | outcome [2] | outcome [3] | outcome [4] | outcome [5] | outcome [6] | outcome [7] | outcome [8] | outcome [9] | outcome [10] | outcome [11] | outcome [12] | outcome [13] | outcome [14] | outcome [16] | outcome [17]

Cn1c(N2CCC(C(N)=O)CC2)nc2c1c(=O)n(Cc1ccc(Br)cc1)c(=O)n2C
inactive: outcome [1] | outcome [2] | outcome [3] | outcome [4] | outcome [5] | outcome [6] | outcome [7] | outcome [8] | outcome [9] | outcome [10] | outcome [11] | outcome [12] | outcome [13] | outcome [14] | outcome [15] | outcome [16] | outcome [17]

CN(C)CCCNc1ncnc2c1cnn2-c1ccccc1
active: potentiation [3] 16% | potentiation [4] 17% | potentiation [15] 28.6%
inactive: outcome [1] | outcome [2] | outcome [5] | outcome [6] | outcome [7] | outcome [8] | outcome [9] | outcome [10] | outcome [11] | outcome [12] | outcome [13] | outcome [14] | outcome [16] | outcome [17]

CC(C)c1ccc2c(c1)C1Cc3ccccc3C1N2 (stereo not drawn)
inactive: outcome [1] | outcome [2] | outcome [3] | outcome [4] | outcome [5] | outcome [6] | outcome [7] | outcome [8] | outcome [9] | outcome [10] | outcome [11] | outcome [12] | outcome [13] | outcome [14] | outcome [15] | outcome [16] | outcome [17]

O=C(Cn1nc(-c2ccccc2)ccc1=O)NCCN1CCN(Cc2ccccc2)CC1
inactive: outcome [1] | outcome [2] | outcome [3] | outcome [4] | outcome [5] | outcome [6] | outcome [7] | outcome [8] | outcome [9] | outcome [10] | outcome [11] | outcome [12] | outcome [13] | outcome [14] | outcome [16] | outcome [17]
active: potentiation [15] 13%

COc1ccc(CNC(=O)C(C)NCc2ccc(S(N)(=O)=O)cc2)cc1 (stereo not drawn)
inactive: outcome [1] | outcome [2] | outcome [3] | outcome [4] | outcome [5] | outcome [6] | outcome [7] | outcome [8] | outcome [9] | outcome [10] | outcome [11] | outcome [12] | outcome [13] | outcome [14] | outcome [15] | outcome [16] | outcome [17]

CCNc1nc(NC(C)(C)C)nc(N2CCCC2)n1
active: inhibition [5] 77% | inhibition [14] 41.2%
inactive: outcome [1] | outcome [2] | outcome [3] | outcome [4] | outcome [6] | outcome [7] | outcome [8] | outcome [9] | outcome [10] | outcome [11] | outcome [12] | outcome [13] | outcome [15] | outcome [16] | outcome [17]
